# Measured values reported in PubChem BioAssay (NCI).
# Values joined by “and” are separate entries in the source; they are usually repeats but may differ in a detail not shown here. Equal entries are not always repeated. The panel holds about 79,000 compounds, 15% with a hit somewhere; the sample as a whole holds those more often. Active and inactive are the calls of the source. Cut-off read from the data, not from the text of the source: active = growth inhibition above about 70%; inactive = the rest.
# Assay: NCI Yeast Anticancer Drug Screen. Data for the cln2 rad14 strain (AID 165);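 note: 0% = growth equal to vehicle treated cultures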
# Conditions: S. cerevisiae cln2 rad14 strain, at 50.0 µM, stronger effect = higher value
# Outline: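 Growth inhibition, relative to vehicle-treated controls, is the read-out. The test organism is a yeast strain with defined genetic alterations, cln2 rad14.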
row,SMILES,growth inhibition
1,CC(=O)OC(OC(C)=O)c1ccc2ccc3cccc4ccc1c2c34,45.2% (inactive)
2,C[N+]1=C(/C=C\c2ccc(O)c3ccccc23)C(C)(C)c2ccccc21,54.9% (inactive)
3,OCC(O)C(O)C(O)C(O)CNCC(O)C(O)C(O)C(O)CO (stereo unspecified),-6.2% (inactive) and -7.7% (inactive) and -3.1% (inactive)
4,NCC(=O)NC(CO)C(=O)O (stereo unspecified),-34.1% (inactive) and -5.75% (inactive) and -10.1% (inactive)
5,CCCCC(O)CCCC,22.2% (inactive)
6,Nc1ccc(O)c2ccccc12,10.1% (inactive)
7,O=C1CCC(Cc2ccc(C(F)(F)F)cc2)C(=O)N1 (stereo unspecified),-42.7% (inactive)
8,CCCCCCCC[N+](C)(C)Cc1ccc(C[N+](C)(C)CCCCCCCC)cc1,24.9% (inactive)
9,CC(C)(N)COB(c1ccccc1)c1ccccc1,99.5% (active)
10,CCCCC(Oc1cc(C(C)(C)C)c(O)c(C(C)(C)C)c1)C(=O)O (stereo unspecified),99% (active)
11,CCCCCCCCN(CCCCCCCC)Cc1ccc(Br)cc1,99% (active)
12,CCc1cc2c(c3c1C(=O)CC3)C(C)(C)CCC2,13.8% (inactive)
13,FC(F)(F)c1ccc(Cl)c(NC(=S)SC2CCCCC2)c1,98.5% (active)
14,NC(N)=Nc1ccc(Cc2ccc(N=C(N)N)cc2)cc1,45% (inactive)
15,Nc1ccc(S(=O)(=O)O)c2ccccc12,6.25% (inactive) and -52.1% (inactive) and -17.6% (inactive)
16,Nc1ccc(-c2cccc(-c3ccccc3)c2)cc1,98.7% (active)
